Data on 8 compounds can be found in PubChem BioAssay (NCI).

This is part of a sample that, as a whole, favours compounds with a hit. Of some 79,000 tested, about 15% had one in any assay. Unmarked numbers belong to inactive results. Active and inactive are the calls of the source. Rule as the data show it: active = growth inhibition above about 70%; inactive = the rest.

This assay can be described thus: NCI Yeast Anticancer Drug Screen. Data for the mlh1 strain (AID 171).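 Also: 0% = growth of vehicle-treated control cultures of the same strain.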 As to conditions: S. cerevisiae mlh1 strain growth inhibition, stronger effect = higher value. The procedure: Growth inhibition of yeast strains with defined genetic alterations is measured as a screen for potential anti-cancer activity. Selected strains with alterations in DNA damage repair or cell cycle control were exposed to compounds and growth inhibition was measured relative to vehicle treated controls. The strain used in this assay is mlh1

As for `Fc1ccc(Nc2ccc3ccccc3c2)cc1`, the growth inhibition reads like this: (at 1.2 µM) 0%; (at 3.7 µM) 0%; (at 11.0 µM) -2%; (at 33.0 µM) 44%; (at 100.0 µM) 90% (active).
`Cc1nc2sc3c(c2c(=O)o1)CCCC3`: the growth inhibition (at 1.2 µM) was 1%; the growth inhibition (at 3.7 µM) was -3%; the growth inhibition (at 11.0 µM) is 5%; the growth inhibition (at 33.0 µM) is 2%; the growth inhibition (at 100.0 µM) is 2%.
On to `CCCCS(=O)(=O)Nc1ccc(Nc2c3ccccc3nc3ccccc23)c(OC)c1`, for which the growth inhibition reads like this: (at 1.2 µM) -58%; (at 3.7 µM) -43%; (at 11.0 µM) -29%; (at 33.0 µM) 73% (active); (at 100.0 µM) 97% (active).
Taken in the same sequence, the figures for `c1ccc(-c2cc(C3CO3)c3ccccc3n2)cc1` (stereo not given) were -1%, -1%, 6%, 73% (active) and 99% (active).
Taken in the same sequence, the figures for `CC(=O)N1C=Cc2c(c(C)c3c([nH]c4ccccc43)c2C)C1` were 31%, 71% (active), 90% (active), 96% (active) and 95% (active).
For `CCCCCCC=C(C(=O)OCC)C(=O)OCC` the same measures were -2%, -2%, -7%, 1% and 19%.
Take `CC12CCC(CC(=O)/C1=C(/Br)I)C2(C)C` (stereo not given): the growth inhibition is 2% (at 1.2 µM); -3% (at 3.7 µM); 3% (at 11.0 µM); 3% (at 33.0 µM); -1% (at 100.0 µM).
As for `Cc1cccc2c(NCCCN(C)C)c3c([N+](=O)[O-])ccc(C)c3nc12`, the growth inhibition (at 1.2 µM) is 8%; the growth inhibition (at 3.7 µM) is 18%; the growth inhibition (at 11.0 µM) is 63%; the growth inhibition (at 33.0 µM) is 97% (active); the growth inhibition (at 100.0 µM) was 98% (active).
